Assay outcomes: PubChem BioAssay, National Center for Advancing Translational Sciences (NCATS)
KB-V1 cytotox: kills drug-selected multidrug resistant KB-V1 cells | KB-V1 MDR cells viability, CellTiter-Glo, 72 h | Potency, µM (doses to about 46.1 µM), most hits filed as cytotoxic | 400,000 compounds, 3.4% hits; further: nearly all actives have a fitted effect of over 60% in size
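Drug-selected KB-V1 cells, grown in DMEM lacking phenol red with 10% FBS, receive compound titrations; after three days at 37 degrees C, surviving cell ATP is quantified by CellTiter-Glo luminescence and responses normalized and curve-fitted.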
IL-1B inflam inh: blocks inflammasome-driven IL-1 beta release; activity change, % at 57.5 µM; THP-1 LPS/ATP IL-1B secretion, AlphaLISA, 16 h; active compounds read low; 360,000 compounds, 4.7% hits; in the data active means activity change below about -50%; inconclusive means mostly about -30% to -49%
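Secreted IL-1B measured by AlphaLISA bead assay after 16 h compound exposure of THP-1 cells; compounds (final up to 57.5 uM) added 1 h before LPS (250 ng/mL) and ATP (1.25 mM) stimulation; lower signal means less secretion.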
KB-3-1 cytotox: KB-3-1 parental cell cytotoxicity; AID 1347075; Potency, µM (doses to about 46.1 µM), usual class: cytotoxic; 400,000 compounds, 1.4% hits; KB-3-1 viability, CellTiter-Glo ATP luminescence, 72 h; further: nearly all actives have a fitted effect of over 60% in size
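Viability of parental KB-3-1 cells, measured by CellTiter-Glo luminescence, followed a 72 h incubation at 37 °C with pinned compounds in phenol-red-free DMEM containing 10% FBS.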
SW480 rereplic: induces DNA re-replication in SW480 colon adenocarcinoma cells; SW480 DNA re-replication, Hoechst DNA content imaging, 48 h; Potency, µM (highest dose often 46.1 µM), most hits filed as activators; 340,000 compounds, 1.8% hits; further: nearly all actives have a fitted effect of over 55% in size
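SW480 cells exposed to compounds for 48 hr at 37 C, 5% CO2, then Hoechst-stained 40 min. Nuclear DNA content imaged by fluorescence scanning (405 nm excitation, 500-530 nm emission); re-replication scored as increased high-intensity nuclei.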
MCF10A rerep: DNA re-replication induction in MCF 10a cells. MCF 10A DNA re-replication, Hoechst nuclear intensity, 48 h. 350,000 compounds, 2.9% hits. Potency, µM (titrated, usually from 46.1 µM), actives largely listed as activators; further: nearly all actives have a fitted effect of over 50% in size
Hits are given with their value; . = inactive; ? = inconclusive; / = no result given; ! = not confirmed by another sample; [ ] = dose if it differs, or a comment. Sampled rows, rich in hits. Any-hit rate of the full collection: about 9.9%. Unless noted, the call rests on the fitted dose curve; in most records, active means well fitted curve in the direction sought with a large enough effect; inconclusive means small, poorly fitted or top-dose-only effect, or another doubt; inactive means no such curve, though single readings can be large; an effect the other way counts as inactive or inconclusive.

SMILES | KB-V1 cytotox | IL-1B inflam inh | KB-3-1 cytotox | SW480 rereplic | MCF10A rerep
NC(N)=N/N=C/c1ccc(OS(=O)(=O)c2ccccc2)cc1 | . | . | . | 5.8µM | 18µM
Cc1ccc(C)c(S(=O)(=O)N2CCN(C(=O)CNC(=O)c3ccc4ccccc4c3)CC2)c1 | 23.1µM | . | ? | ? | ?
CN1CCN(C(=O)C2=C[C@@H](c3ccc(C(F)(F)F)cc3)C[C@@H](OCc3ccc(CO)cc3)O2)CC1 | ? | . | . | . | .
O=S(=O)(c1ccc(Cl)cc1)N1CCC2(CC1)CO2 | . | -57 | . | . | .
CCC(C)[C@H](NS(=O)(=O)c1ccc(C)cc1)C(=O)N1CCC(C(=O)N[C@@H](Cc2ccccc2)C(=O)O)CC1 (stereo partly drawn) | ? | . | . | . | .
COCc1nnc(SCC(=O)NCc2ccccc2)n1-c1ccccc1 | . | . | . | . | ?
C=CCn1c(N)c(C(=O)Nc2ccccc2)c2nc3ccccc3nc21 | . | -62 | ? | .[9.22 µM] | 5.6µM
O=C(NCC1CCCCC1)c1csc([C@@H]2C[C@H](O)[C@@H](CO)O2)n1 | . | . | ? | / | /
CN1CCN(NC(=O)CN2C(=O)S/C(=C\c3c(Cl)cccc3Cl)C2=O)CC1 | . | . | . | . | .
COc1ccc(N2C(c3cc(OC)cc(OC)c3)=Cc3ccccc3C2CC(C)=O)cc1 (stereo not drawn) | . | . | 23µM | / | /
COc1ccc(CNC(=O)c2ccc(SC)cc2OC)cc1 | ? | . | . | . | .
COc1ccccc1OCCSc1nc(N)cc(N)n1 | . | . | . | . | .
CCc1ccc(NC(=O)N(Cc2cccnc2)Cc2ccco2)cc1 | 14.6µM | . | . | . | .
Cc1cc(C)c(C(=O)c2ccc(C(=O)N(C(C)C)C(C)C)cc2)c(C)c1 | 16.4µM | . | ? | . | .
Cc1cn2c(=O)cc(COC(=O)COc3ccc(C)c(C)c3)nc2s1 | . | / | . | / | /
Cc1ccc(-c2csc(NC(=O)CSc3nnc4c(n3)[nH]c3ccccc34)n2)cc1 | ? | . | ? | ? | 16.4µM
CCC(Sc1nnnn1-c1ccccc1)C(=O)NC(C)c1ccccc1 (stereo not drawn) | 5.8µM | . | . | . | .
COc1ccccc1NC1=C(N2CCCCC2)C(=O)c2ccccc2C1=O | . | ? | 2.6µM | 4.6µM | 3.3µM
CSc1ccc(CNC(=O)CCn2ccc3cc(S(=O)(=O)N4CCC(C)CC4)ccc32)cc1 | . | / | . | / | /
CCSc1nnnn1-c1ccccc1 | . | . | . | .[9.22 µM] | .
Cc1cc(C)c2c(N=NN3CCOCC3)[nH]nc2n1 | . | . | ? | . | .
O=c1[nH]cnc2n[nH]nc12 | ? | / | 1.5µM | / | /
O=C(NCCCC1CCCC1)C1CCC(=O)N(Cc2ccc(Cl)cc2)C1 (stereo not drawn) | . | -69 | . | . | .
Cc1cc(C)n(-c2nc3ccccc3nc2Nc2ccc(N(C)C)cc2)n1 | . | / | . | / | /
CCOc1ccc(CCN2C(=S)N([C@@H](Cc3ccc(O)cc3)CN3CCC[C@@H]3CN3C(=S)NC[C@@H]3CC(C)C)C[C@@H]2Cc2ccc(O)cc2)cc1 | . | . | ? | / | /
SMILES | KB-V1 cytotox | IL-1B inflam inh | KB-3-1 cytotox | SW480 rereplic | MCF10A rerep
CCOc1ccc(C(=O)NCC(c2ccc3c(c2)OCO3)N2CCN(C)CC2)cc1 (stereo not drawn) | . | / | . | / | /
Cc1cc(C)nc(/N=C(\N)Nc2ccc([N+](=O)[O-])cc2)n1 | ? | -57.1 | ? | . | .
COc1cc2ccccc2cc1C(=O)N1CCN(C(C)=O)CC1 | . | . | . | ? | .
Cc1cc(=O)oc2cc(OCC(=O)N/N=C/c3ccccc3O)ccc12 | . | . | ? | . | .
COc1ccc(NCC(=O)NN=C2CCS(=O)(=O)c3ccc(F)cc32)cc1 | . | . | . | ? | .
c1ccc(C[n+]2csc3ccccc32)cc1 | . | -53 | . | ? | 23µM
COc1ccc2nc(NC(=O)CSc3nccc(C)n3)sc2c1 | 23.1µM | . | . | . | .
COc1ccc(-n2c(COc3ccc(C)cc3)nnc2SCc2ccc(C#N)cc2)cc1 | 6.5µM | . | . | . | .
Cc1cc(C)cc(NC(=S)Nc2ccc3cn[nH]c3c2)c1 | . | -53 | . | . | .
CC(C)CN(C[C@@H](O)[C@H](Cc1ccccc1)NC(=O)O[C@H]1CCOC1)S(=O)(=O)c1ccc(N)cc1 | / | / | / | . | .
COc1ccc2nc3cccc(OC)c3nc2c1 | . | . | . | ? | 1.3µM
COc1cccc2sc(Nc3nnc(-c4ccccc4Cl)o3)nc12 | . | . | ? | 2.6µM | ?
N#Cc1cc2c(=O)n3ccccc3nc2n(CCCN2CCOCC2)c1=O | . | . | . | ? | 23µM
NS(=O)(=O)c1ccc(CCNC(=O)C2CCN(S(=O)(=O)c3cnc[nH]3)CC2)cc1 | . | . | . | ? | 21µM
CSc1ccccc1NC(=O)CN1CCN(S(=O)(=O)c2ccccc2[N+](=O)[O-])CC1 | 3.66µM | . | . | . | .
CCOC(=O)C1=C(COC(=O)c2ccc(Cl)nc2)NC(=O)NC1C (stereo not drawn) | . | . | . | . | .
Cc1csc2nc(-c3ccc(NS(=O)(=O)c4cc(F)ccc4F)cc3)cn12 | ? | / | . | / | /
COc1cc(-n2c(=O)c3ccccc3n(Cc3cccc(Cl)c3)c2=O)cc(OC)c1OC | . | / | . | / | /
Cc1cccc(C)c1NS(=O)(=O)c1ccc(-c2cnc(C3CC3)o2)cc1 | 0.73µM | . | 0.023µM | ? | ?
COc1cccc(Oc2ccc(C(F)(F)F)cc2NC(=O)c2cccc(F)c2)c1 | 20.6µM | . | ? | . | .
Cc1ccnc(SCC(=O)c2ccc(Br)cc2)c1C#N | . | . | ? | ? | ?
c1ccc(-c2cc(-c3nnc4n3N=C(c3ccc5ccccc5c3)CS4)[nH]n2)cc1 | 7.3µM | -64 | . | ? | 4.1µM
O=C(COC(=O)c1cccc(Br)c1)NCC1CCCO1 (stereo not drawn) | . | . | . | . | .
CCN(CC)CCNc1nc(-c2ccco2)c2c(c1C#N)CC(C)(C)OC2 | ? | . | . | . | .
COc1ccc(OC)c(C(=O)CSc2nnc(C3CC3)n2C2CC2)c1 | . | . | 16µM | / | /
SMILES | KB-V1 cytotox | IL-1B inflam inh | KB-3-1 cytotox | SW480 rereplic | MCF10A rerep
O=C(Nc1nc(-c2ccccn2)cs1)C1CCCC1 | ? | -71 | . | . | .
CC(C)(C)NC(=O)c1ccc(COc2ccc(Cl)cc2Cl)o1 | 13µM | -69.1 | ? | . | ?
COc1ccc(-c2sc(Nc3ccccc3)n[n+]2-c2ccc(F)cc2)cc1Br | ? | ? | . | . | .
CC(=O)c1ccc(N=c2scc(C)n2C(C)C)cc1 | . | . | . | . | .
CCOC(=O)c1c(NC(=O)CCl)sc(CN(C)C)c1-c1ccccc1 | . | -98 | ? | ? | ?
COCCCN1CN(S(=O)(=O)c2ccc(C)cc2C)c2nc3ccccc3nc21 | . | . | . | . | .
Cc1[nH]c2ccccc2c1CCN(Cc1cccnc1)C(=S)Nc1ccc(F)cc1 | . | . | . | . | .
CN(CCOc1ccc(Cl)c(Cl)c1)Cc1ccccc1 | . | . | ? | . | ?
